Assay outcomes (PubChem BioAssay)
The list is not random: actives were taken first. Their share in the collection is about 18%.
PLK1 PBD block: qHTS for Inhibitors of PLK1-PDB (polo-like kinase 1 - polo-box domain): Primary Screen | Potency, µM, without a hit: max response, negative = inhibition, most hits filed as inhibitors | Serine/threonine-protein kinase PLK1 (Homo sapiens), P53350 | Plk1 PBD binding of FITC phosphopeptide, fluorescence polarization | 360,000 tested, 2.8% active; further: series mostly up to about 57 µM; nearly all actives have a fitted effect of over 65% in size
GCN5L2 inh: qHTS Assay for Inhibitors of GCN5L2; 390,000 tested, 0.21% active; Histone acetyltransferase KAT2A (Homo sapiens), Q92830; Potency, µM (titrated, usually from 58.9 µM), without a hit: top-dose activity change, negative = inhibition, hits mostly inhibitors; GCN5L2 HAT assay, ThioGlo1 CoA-SH fluorescence
Target sequence (Q92830 whole entry, looked up): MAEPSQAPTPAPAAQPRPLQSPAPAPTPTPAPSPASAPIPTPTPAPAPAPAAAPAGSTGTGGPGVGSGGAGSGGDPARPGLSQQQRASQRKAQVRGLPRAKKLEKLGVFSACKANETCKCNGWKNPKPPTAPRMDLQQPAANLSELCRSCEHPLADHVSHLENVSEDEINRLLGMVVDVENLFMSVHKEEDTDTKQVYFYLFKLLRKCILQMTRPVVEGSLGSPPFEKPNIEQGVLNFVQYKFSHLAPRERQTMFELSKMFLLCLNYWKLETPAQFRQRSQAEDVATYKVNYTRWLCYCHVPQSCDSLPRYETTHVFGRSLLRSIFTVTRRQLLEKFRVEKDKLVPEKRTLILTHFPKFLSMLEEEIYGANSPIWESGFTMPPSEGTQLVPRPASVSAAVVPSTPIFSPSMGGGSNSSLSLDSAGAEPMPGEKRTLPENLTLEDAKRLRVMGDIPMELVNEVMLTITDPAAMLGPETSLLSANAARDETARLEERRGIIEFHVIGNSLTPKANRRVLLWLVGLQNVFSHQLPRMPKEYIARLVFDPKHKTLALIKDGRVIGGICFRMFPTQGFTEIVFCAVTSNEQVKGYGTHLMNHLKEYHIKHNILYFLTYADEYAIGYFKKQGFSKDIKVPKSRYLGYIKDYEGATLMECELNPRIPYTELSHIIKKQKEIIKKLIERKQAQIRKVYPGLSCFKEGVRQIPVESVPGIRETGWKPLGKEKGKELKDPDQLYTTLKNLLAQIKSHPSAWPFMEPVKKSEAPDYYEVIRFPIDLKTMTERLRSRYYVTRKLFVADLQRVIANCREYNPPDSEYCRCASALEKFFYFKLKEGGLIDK
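Enzyme at 20nM final was mixed with library compounds for 15 min at room temperature. Peptide H3(1-25) at 75uM, acetyl-CoA at 70uM and ThioGlo1 at 50uM were then added. Plates were read immediately and after 20 min (Ex340nm/Em540nm).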
TDP1 block: qHTS Assay for Inhibitors of Tyrosyl-DNA Phosphodiesterase (TDP1); AID 485290, 2010; 350,000 tested, 0.28% active; recombinant TDP1, AlphaScreen DNA substrate cleavage; Potency, µM (series often up to 130 µM), inactives show at the top dose activity change, negative = inhibition, usual class: inhibitors; Tyrosyl-DNA phosphodiesterase 1 (Homo sapiens), Q9NUW8; further: nearly all actives have a fitted effect of over 40% in size
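Compounds were preincubated with Tdp1 (1 nM final) for 15 min at room temperature before substrate (15 nM final) started a 5 min reaction; beads (10 ug/ml final) were then added for 10 min before AlphaScreen detection.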
VDR inh: Inhibitors of the vitamin D receptor (VDR): qHTS | Vitamin D3 receptor (Homo sapiens), P11473 | VDR-SRC2-3 peptide fluorescence polarization, 2 h | Potency, µM, inactives show max response, negative = inhibition, usual class: inhibitors | 400,000 tested, 0.93% active | AID 504847, 2011
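Signal is fluorescence polarization, reporting how far test compounds block the interaction of VDR with the SRC2-3 coregulator peptide after a 2 h room-temperature incubation.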
TDP1 cell noCPT: qHTS for Inhibitors of human tyrosyl-DNA phosphodiesterase 1 (TDP1): qHTS in cells in absence of CPT | DT40 Tdp1-/- hTDP1 cells, no CPT, ATP luminescence, 48 h | Potency, µM (doses to about 46.2 µM), inactives show at the top dose activity change, negative = growth inhibition, usual class: inhibitors | 420,000 tested, 15% active | AID 686978, 2013; further: nearly all actives have a fitted effect of over 55% in size
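Stably hTDP1-transfected Tdp1-null chicken DT40 cells were treated with library compounds minus camptothecin and grown for at least 48 hr at 37 °C, after which cellular ATP was quantified by luminescence.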
DT40 TDP1 CPT: qHTS for Inhibitors of human tyrosyl-DNA phosphodiesterase 1 (TDP1): qHTS in cells in presence of CPT; chicken DT40 Tdp1-/-;hTDP1 cells + 20 nM CPT, ATP luminescence, 48 h; Potency, µM (doses to about 46.2 µM), without a hit: top-dose activity change, negative = growth inhibition, hits mostly inhibitors; 420,000 tested, 12% active; further: nearly all actives have a fitted effect of over 55% in size
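Chicken DT40 Tdp1-/- cells stably complemented with human TDP1 were seeded at 400 cells/well in medium containing 20 nM camptothecin, exposed to pin-transferred compounds, and grown at 37 °C for at least 48 hr. Viability was read as ATP luminescence.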
Active calls of the source: *; ? = inconclusive; . = not tested or not shown; [ ] = dose if it differs, or a comment. The call rests on the fitted dose curve; in most records, active means well fitted curve in the direction sought with a large enough effect; inconclusive means small, poorly fitted or top-dose-only effect, or another doubt; inactive means no such curve, though single readings can be large; an effect the other way counts as inactive or inconclusive. On the % scale 0 is the no-effect control and ±100 the full control effect; potency means the concentration at half of the fitted maximal effect.

SMILES	PLK1 PBD block	GCN5L2 inh	TDP1 block	VDR inh	TDP1 cell noCPT	DT40 TDP1 CPT
CCc1ccccc1NC(=O)[C@@H](c1ccccc1)N1Cc2ccccc2C1=O	.	-1.7%	0.0%	-18.0%	?	?
N#C/C(=C\c1ccc(Cl)c([N+](=O)[O-])c1)c1ccccn1	-11.0%	-10.9%	7.7%	-14.1%	20.6µM*	20.6µM*
CC(NC(=O)C1CCN(Cc2ccccc2)CC1)c1cccc2ccccc12 (stereo not given)	7.2%	.	.	.	?	?
CC(C)CN(/C=N/c1sc2c(c1C#N)CCCCC2)CC(C)C	-8.9%	-4.2%	-2.0%	-10.6%	14.6µM*	20.6µM*
COc1cccc(C2C3=C(Nc4[nH]n(-c5ccccc5)c(=O)c42)c2ccccc2C3=O)c1 (stereo not given)	.	4.1%	6.9%	.	.	.
Cc1csc(N=Cc2ccc([N+](=O)[O-])o2)n1	-23.4%	.	.	.	10.3µM*	14.6µM*
COc1ccc(NC2CCCN(C(=O)CCc3ccncc3)C2)cc1OC (stereo not given)	-14.8%	-8.0%	8.4%	-1.6%	12.6%	-18.5%
O=c1[nH]cnc2c1sc1nc(-c3ccccc3)c3c(c12)CCCC3	0.4%	-5.2%	2.7%	-7.4%	4.6%	34.1%
C=C(C1=CCN(S(=O)(=O)C(C)(C)C)[C@@H]1CCO)c1ccccc1	-11.9%	.	.	2.3%	?	?
COc1ccc(CNC(=O)CCc2c(C)nc3cc(-c4ccc(OC)cc4OC)nn3c2C)cc1	.	-3.3%	-2.3%	-8.4%	?	?
COc1ccc2cc(C(=O)N/N=C/c3sc4ccccc4c3O)ccc2c1	-1.7%	-20.3%	8.1%	-17.7%	7.31µM*	10.3µM*
COc1cc(/C=C/C(=O)OCC(=O)Nc2cc(S(=O)(=O)N3CCCCC3)ccc2C)ccc1O	-9.8%	-5.5%	2.6%	4.7%	?	?
CCOc1ccc(S(=O)(=O)NCc2ccc3c(c2)CCN3C(=O)c2ccc(C)cc2)cc1	.	-25.6%	5.4%	3.1%	9.2µM*	13µM*
CCc1nc(N2CCN(C(C)=O)CC2)c(C#N)c2c1COC(C)(C)C2	-6.7%	-3.6%	3.6%	-7.2%	-27.2%	-12.7%
COCCCNC1=C(Cl)C(=O)c2ccccc2C1=O	-16.2%	0.0%	3.6%	19.2%	?	?
CCc1nnc(NC(=O)c2ccc(S(=O)(=O)N(CC)Cc3ccccc3)cc2)o1	2.99µM*	-16.3%	9.4%	-20.2%	7.31µM*	11.6µM*
O=C(C1CCN(S(=O)(=O)N2CCC3(CC2)OCCO3)CC1)N1CCc2ccccc2C1	-4.1%	3.6%	3.6%	4.0%	16.4µM*	?
CCOc1cccc(C(=O)Nc2ccc(N(CC)CC)cc2)c1	0.2%	-4.6%	8.3%	-5.7%	?	20.6µM*
Cc1cc(C)nc(NN=C2CCCC2)n1	-0.8%	-1.1%	-1.9%	2.7%	-3.1%	8.0%
Cc1cccc(OCC(=O)N(Cc2ccco2)C2CCS(=O)(=O)C2)c1C (stereo not given)	-3.6%	?	.	8.3%	?	-16.6%
CC(=O)c1ccc(N2C(=O)Nc3ccccc3S2(=O)=O)cc1	.	12.3%	1.5%	13.5%	?	-28.9%
COc1cc(OC)cc(-c2nc3nc(C)c(CCC(=O)Nc4ccc(Cl)cc4)c(C)n3n2)c1	.	-8.6%	6.9%	-3.2%	-20.1%	14.7%
Cc1ccc(NC(=O)CSc2nc3c([nH]c4ccccc43)c(=O)n2C)cc1	-2.6%	-5.5%	0.6%	-26.8%	8.2µM*	13µM*
